In all, about 310,000 compounds went through this assay and about 2,200 (0.71%) showed an effect of 50% or more. The effect is printed as a negative number. What follows is part of a selection rich in strong results, with near analogues and random picks from the rest.

human ether-à-go-go-related gene (hERG) potassium channel, sequence (Q12809 whole entry, looked up): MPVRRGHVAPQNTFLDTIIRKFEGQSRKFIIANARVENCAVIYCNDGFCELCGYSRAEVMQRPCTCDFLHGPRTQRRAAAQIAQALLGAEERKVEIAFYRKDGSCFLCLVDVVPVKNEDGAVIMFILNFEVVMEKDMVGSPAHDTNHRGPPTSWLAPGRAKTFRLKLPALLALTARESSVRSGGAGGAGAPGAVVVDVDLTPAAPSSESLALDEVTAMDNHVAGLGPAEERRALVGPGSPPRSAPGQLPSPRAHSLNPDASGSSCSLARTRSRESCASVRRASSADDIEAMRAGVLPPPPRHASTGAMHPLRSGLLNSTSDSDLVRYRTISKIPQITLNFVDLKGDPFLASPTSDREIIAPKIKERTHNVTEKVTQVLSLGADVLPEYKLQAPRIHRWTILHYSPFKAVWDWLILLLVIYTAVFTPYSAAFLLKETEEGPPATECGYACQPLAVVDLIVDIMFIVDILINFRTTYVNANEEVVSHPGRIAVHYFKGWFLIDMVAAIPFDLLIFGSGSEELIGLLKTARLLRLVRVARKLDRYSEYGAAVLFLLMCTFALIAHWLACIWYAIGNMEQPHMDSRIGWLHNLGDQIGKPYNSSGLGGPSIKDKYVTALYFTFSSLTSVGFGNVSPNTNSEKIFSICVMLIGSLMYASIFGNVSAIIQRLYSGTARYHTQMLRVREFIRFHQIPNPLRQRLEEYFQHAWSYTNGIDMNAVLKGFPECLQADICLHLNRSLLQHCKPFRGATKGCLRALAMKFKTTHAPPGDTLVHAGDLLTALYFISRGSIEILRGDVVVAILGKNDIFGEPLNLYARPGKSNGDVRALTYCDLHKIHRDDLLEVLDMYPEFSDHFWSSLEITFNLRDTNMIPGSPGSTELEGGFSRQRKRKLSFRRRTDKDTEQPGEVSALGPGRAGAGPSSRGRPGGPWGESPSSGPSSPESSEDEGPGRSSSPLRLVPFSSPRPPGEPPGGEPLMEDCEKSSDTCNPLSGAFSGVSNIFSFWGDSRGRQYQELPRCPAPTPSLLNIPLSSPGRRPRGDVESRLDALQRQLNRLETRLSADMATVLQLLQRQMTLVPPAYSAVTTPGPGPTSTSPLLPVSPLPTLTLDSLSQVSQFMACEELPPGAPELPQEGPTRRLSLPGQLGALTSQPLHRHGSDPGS

This test concerns the target human ether-à-go-go-related gene (hERG) potassium channel (human, UniProt Q12809). As to the kind of experiment: primary screen, population patch clamp on CHO cells stably expressing hERG; higher = less effect of the substance.
As to `COc1cccc(CC2(CO)CCCN(Cc3ccc(C)s3)C2)c1` (stereo not drawn), the “hERG current change (%, negative = inhibition) at 1uM” value was -10.6%.
In the case of `Cn1c(SCCCC(=O)c2ccc(F)cc2)nnc1-c1ccncc1` it was -38.5%.
Turning to `O=C(NCc1ccco1)C1CCN(S(=O)(=O)c2ccc(-n3cnnn3)cc2)CC1`, the “hERG current change (%, negative = inhibition) at 1uM” value is recorded as -62.1%.
`Cc1ccc(Cl)cc1N1CCN(S(=O)(=O)c2cnc[nH]2)CC1`: the “hERG current change (%, negative = inhibition) at 1uM” value is on record as 1.64%.
Take `Cc1ccc(Cn2c(=N)c(C(=O)NC3CCCCC3)cc3c(=O)n4ccccc4nc32)cc1`: the “hERG current change (%, negative = inhibition) at 1uM” value is recorded as -5.62%.
In the case of `COc1ccc(-n2c(-c3ccc(Br)cc3)c[n+]3c2CCC3)cc1.[Br-]` it was -21%; in that of `CN1CCN(c2ccc([N+](=O)[O-])cc2C(=O)c2ccc(Cl)cc2)CC1`, -24.3%; in that of `COc1ccc(/C=N\NC(=O)c2cc(O)c(O)c(O)c2)cc1CN1CCN(c2ccc(F)cc2)CC1`, 10.4%.
In the case of `CCOC(=O)C1(CCOc2ccccc2)CCN(Cc2ccc3nonc3c2)CC1`, the “hERG current change (%, negative = inhibition) at 1uM” value was 0.31%.
For the compound `Nc1ccccc1-[n+]1c(-c2ccccc2)cc(-c2ccccc2)cc1-c1ccccc1.[O-][Cl+3]([O-])([O-])[O-]`, the “hERG current change (%, negative = inhibition) at 1uM” value is given as 0.0928%.
As for `COc1ccc(N(CC(O)CN2CCCCC2)S(=O)(=O)c2ccc(C)cc2)cc1` (stereo not drawn), the “hERG current change (%, negative = inhibition) at 1uM” value is reported as -82.9%.
In the case of `Cc1ccccc1C(=O)Nc1c(C(=O)N(CCN(C)C)Cc2ccco2)oc2ccccc12` it was -81.1%; in that of `NS(=O)(=O)c1ccc(CCNC(=O)CNC(=O)c2ccccc2F)cc1`, 11.3%.
In the case of `Cc1nn(Cc2noc(C(=O)NCc3ccc4c(c3)OCO4)n2)c(C)c1Br` it was 1.08%; in that of `COc1cccc(CC2(CO)CCCN(Cc3ccc(CO)o3)C2)c1` (stereo not drawn), -1.35%; in that of `CC1(c2ccc(OC(F)F)cc2)NC(=O)N(CC(=O)Nc2ccc(F)cc2)C1=O` (stereo not drawn), -15.6%.
With `C/C(=N\N1C(=O)CSC1=S)c1ccc(Br)cc1` the figure was 1.48%; with `CCOC(=O)C1CCN(C(=O)N(CC)CC)CC1`, 3.77%.
For `Cc1cc(Cl)ccc1OCCCC(=O)N1CCN(C)CC1`, the “hERG current change (%, negative = inhibition) at 1uM” value is recorded as 0.322%.
With `O=[N+]([O-])c1cc(C(F)(F)F)ccc1NC1CCN(Cc2ccccc2)CC1` the figure was 3.28%; with `CCNC(=S)NC1CC2CCCC(C1)N2Cc1ccc(C)cc1` (stereo not drawn), -12.3%; with `Cc1cc(C)c(S(=O)(=O)NCc2ccncc2)c(C)c1`, 5.64%.
Take `O=C(CSc1nnc(-c2ccc(Cl)cc2)n1Cc1ccco1)NCc1ccc2c(c1)OCO2`: the “hERG current change (%, negative = inhibition) at 1uM” value is given as -51.6%.
In the case of `Brc1ccc2c(c1)OCCOCCOCCOCCOCCOCCO2`, the “hERG current change (%, negative = inhibition) at 1uM” value was -60%.
With `CCOC(=O)C(CC)Sc1nc2c(c(=O)[nH]c(=O)n2C)n1C/C=C(/C)Cl` (stereo not drawn) the figure was -56.9%.
For `CCOC(=O)C1(Cc2ccccc2C(F)(F)F)CCN(C(C)CCn2cccn2)CC1` (stereo not drawn), the “hERG current change (%, negative = inhibition) at 1uM” value is -40.8%.
Consider `O=c1[nH]c2ccccc2n1CCCN1CCC(n2c(=O)[nH]c3cc(Cl)ccc32)CC1`, for which the “hERG current change (%, negative = inhibition) at 1uM” value came to -46.8%.
On to `Cc1nn(-c2ccccc2)c(Cl)c1/C=C(\CC(=O)O)c1nc2ccccc2s1`, for which the “hERG current change (%, negative = inhibition) at 1uM” value is reported as 2.95%.
With `O=C(CCN1C(=O)C2C3C=CC(C3)C2C1=O)N1CCN(c2ccc(F)cc2)CC1` (stereo not drawn), the “hERG current change (%, negative = inhibition) at 1uM” value amounted to -5.37%.
For the compound `COc1ccc2nc(C)cc(N3CCOCC3)c2c1`, the “hERG current change (%, negative = inhibition) at 1uM” value was 7.31%.
Consider `O=C(Nc1ccc(N2CCN(C(=O)c3ccco3)CC2)cc1)c1cc(Br)ccc1Cl`, for which the “hERG current change (%, negative = inhibition) at 1uM” value worked out at 8.3%.
With `CCOC(=O)Cn1c2c(c(=N)c3ccccc31)CCC2.Cl` the figure was 12.7%; with `COc1ccc(C(CCNCc2ccc(N(C)C)cc2)c2ccccc2)cc1` (stereo not drawn), -56.4%; with `CCN(CC)CCNC(=O)c1cn(CC)c2ccc(S(=O)(=O)N(C)C3CCCCC3)cc2c1=O`, 9.42%.
As to `CCN1CCCC1CNc1ncnc2c1[nH]c1ccc(F)cc12` (stereo not drawn), the “hERG current change (%, negative = inhibition) at 1uM” value is given as -81.4%.
In the case of `O=C(Nc1ccc(Nc2ccccc2)cc1)C(Cl)(Cl)Cl` it was 7.95%; in that of `CSc1ccc(C(=O)C2CCCN(CCCn3cccn3)C2)cc1` (stereo not drawn), -78.3%; in that of `O=C(c1ccco1)N1CCCN(Cc2nc(Cc3ccccc3)no2)CC1`, 1.8%.
With `COc1ccc(CCN2CC(C(=O)N(C)CCOc3ccccc3)CCC2=O)cc1` (stereo not drawn) the figure was -34.3%; with `COc1cc2c(c(OC)c1OC)-c1c(cc(OC)c(OC)c1OC)C[C@H](C)[C@H](C)C2`, -22.5%; with `CCCCCCn1c(N2CCN(c3ccccc3)CC2)nc2c1c(=O)[nH]c(=O)n2C`, -20.5%.
In the case of `COc1ccc(C2CC(=O)N(CCC[NH+](C)CCc3ccc(OC)c(OC)c3)C2)cc1.O=C([O-])C(=O)[O-]` (stereo not drawn) it was -72.9%.
Regarding `CCc1[nH]nc2c1C1(C(=O)N(Cc3ccccc3)c3ccccc31)C(C#N)=C(N)O2` (stereo not drawn), the “hERG current change (%, negative = inhibition) at 1uM” value is given as 15.5%.
With `COc1cccc(/C=C/c2nc3c(cnn3-c3ccccc3)c(=O)[nH]2)c1` the figure was 9.85%; with `Cl.O=C(CN1CCN(C2CCCCC2)CC1)Nc1ccccc1-c1ccccc1`, -70%.
In the case of `CN(CC(=O)Nc1cccc(S(=O)(=O)NC2=NCCCCC2)c1)Cc1ccc(C(C)(C)C)cc1.O=C(O)C(=O)O` it was 12.9%.
Turning to `Cc1ccc(NC(=S)N(CCC(C)C)C(C)c2ccncc2)c(Cl)c1` (stereo not drawn), the “hERG current change (%, negative = inhibition) at 1uM” value worked out at 10.9%.
Take `CCOC(=O)C1(Cc2ccccc2)CCN(Cc2ccc3c(c2)OCCO3)CC1`: the “hERG current change (%, negative = inhibition) at 1uM” value is recorded as -0.488%.
In the case of `COc1ccc(-c2nc(CS(=O)CC(=O)NCc3ccco3)c(C)o2)cc1` (stereo not drawn) it was -1.89%; in that of `O=C(CN1CCCC1)Nc1ccccc1C(=O)c1ccccc1`, 10.5%; in that of `O=C(c1ccco1)N1CCN(Cc2nnc(-c3ccccc3)o2)CC1`, -6.25%.
In the case of `Cc1ccc2c(c1)N(C(=O)CCC(=O)NCCCN1CCOCC1)CC(C)O2` (stereo not drawn), the “hERG current change (%, negative = inhibition) at 1uM” value is -1.87%.
Take `Cc1cc(S(=O)(=O)Nc2ccc(C(=O)NCC3(N(C)C)CCCCC3)cc2)ccc1F`: the “hERG current change (%, negative = inhibition) at 1uM” value is -7.71%.
On to `CCCCCCn1c(SCC(C)C)nc2c1c(=O)[nH]c(=O)n2C`, for which the “hERG current change (%, negative = inhibition) at 1uM” value came to 10.1%.
For the compound `Cc1sc2ncn(CC(=O)NCCCC(=O)N3CCC4(CC3)OCCO4)c(=O)c2c1C`, the “hERG current change (%, negative = inhibition) at 1uM” value is 10.7%.
As for `CN(C)CCNC(C(=O)Nc1cccc(C(F)(F)F)c1)c1ccccc1.O=C(O)C(=O)O` (stereo not drawn), the “hERG current change (%, negative = inhibition) at 1uM” value worked out at -14.6%.
In the case of `Cc1oc(-c2ccoc2)nc1CN(CC1CCC(=O)N1)C(C)C` (stereo not drawn), the “hERG current change (%, negative = inhibition) at 1uM” value is 11.6%.
